PKM2 inhibitor: blocks activity of human pyruvate kinase M2; P14618; 260,000 tested, 0.058% active; Potency, µM (highest dose often 57.5 µM), actives largely listed as inhibitors; purified PKM2, ATP generation, Kinase-Glo luminescence; AID 1634; note: nearly all actives have a fitted effect of over 60% in size
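Enzyme run at intermediate activity with final 0.1 mM ADP, 0.5 mM PEP (50 mM imidazole pH7.2, 50 mM KCl, 7 mM MgCl2), incubated 1 h at r.t. ATP formed read by Kinase-Glo luminescence, normalized to no-enzyme (full inhibition) and uninhibited wells.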
PKM2 inh dose: confirmation of human pyruvate kinase M2 inhibitors, concentration-response | shares compounds with PKM2 inhibitor | purified hPK-M2, Kinase-Glo ATP luminescence, 1 h | Potency, µM (highest dose often 57.5 µM), actives largely listed as inhibitors | 55 tested, 50% active | AID 2263
FLuc counter: firefly luciferase inhibition counter-screen; shares compounds with PKM2 inhibitor; Kinase-Glo firefly luciferase, luminescence, 8 min; Potency, µM (top dose mostly 57.5 µM), hits mostly inhibitors; 55 tested, 30% active; AID 2265
PKM2 inh LDH: confirmation of human pyruvate kinase M2 inhibitors, coupled readout; 55 tested, under 10 active; purified hPK-M2, LDH-coupled NADH fluorescence kinetic; Potency, µM (doses to about 57.5 µM), most hits filed as inhibitors; shares compounds with PKM2 inhibitor
Each line names hits and unclear results; the compound was inactive in the other large screens (follow-up assays come after a bar, where shown). The entries come from a sample that favours hits as a whole. Calls come from the whole dose curve; as a rule, active = well fitted curve in the direction sought with a large enough effect; inconclusive = small, poorly fitted or top-dose-only effect, or another doubt; inactive = no such curve, though single readings can be large; an effect the other way counts as inactive or inconclusive.

Cc1ccc(C(=O)COc2nc(C)nc3ccccc23)cc1	none
CC(C)(C)NC(=O)C(c1ccncc1)N(Cc1ccc(F)cc1)C(=O)c1ccc(-c2ccccc2)[nH]1 (configuration not stated)	none
Cc1cc2[nH]c(=O)c(=O)[nH]c2cc1S(=O)(=O)Nc1ccccc1F	none
O=S(=O)(Nc1ccc2ccccc2n1)c1ccc2c(c1)CCO2	none
CCOc1ccc(CC(=O)NNC(=S)NCCc2ccccc2)cc1	none
Cc1cc(=O)[nH]c(NCCO)n1	none
Fc1ccccc1Cn1nnc2c(-n3ccnc3)ncnc21	none
NC(=O)COC(=O)CNC(=O)c1sc2ccccc2c1Cl	none
Cc1cc(C2=CC(C)(c3cc(C)oc3C)Nc3nc(C(F)(F)F)nn32)c(C)o1 (configuration not stated)	none
COc1cc(C2Oc3ccccc3C=C2[N+](=O)[O-])cc(OC)c1OC (configuration not stated)	none
Cc1ccc2nsnc2c1S(=O)(=O)N1CCN(Cc2ccc3c(c2)OCO3)CC1	none
O=C(Nc1cccc([N+](=O)[O-])c1)C12CC3CC(C1)CC(n1cnc([N+](=O)[O-])n1)(C3)C2	none
Cc1cccc(C)c1NC(=O)C1CCCN1S(=O)(=O)c1ccc2c(c1)n(C)c(=O)c(=O)n2C (configuration not stated)	none
O=C(O)c1ccccc1NS(=O)(=O)c1cccc(-n2sc3ccccc3c2=O)c1	none
COC(=O)[C@@]1(Cc2ccc(OC)cc2)[C@H]2c3cc(C(=O)N4CCCC4)n(Cc4ccc(C)o4)c3C[C@H]2CN1C(=O)c1ccccc1	none
O=C(COc1ccc(-c2nnco2)cc1)N1CCN(S(=O)(=O)c2ccc3ccccc3c2)CC1	none
COc1ccc2c(c1OC)C(=O)OC2N1C(=O)CC[C@H]1C(=O)Nc1ccc(F)cc1F (some centres not stated)	none
CSc1cccc(NS(=O)(=O)c2ccc3c(c2)oc(=O)n3C)c1	none
Cc1ccc(-c2nc3cnccn3c2Nc2ccc3c(c2)OCCO3)o1	none
Cn1c2ccccc2c2nnc(SCC(=O)Nc3cccc(O)c3)nc21	none
CN(Cc1ccon1)Cc1cn(C)nc1-c1cccc(Cl)c1	PKM2 inhibitor 10µM | PKM2 inh dose inactive | FLuc counter inactive | PKM2 inh LDH inactive
Cc1ccc2nc(-c3ccc(C)o3)c(NC3CCCC3)n2c1	none (no result: PKM2 inhibitor) | PKM2 inh dose inactive | FLuc counter inactive | PKM2 inh LDH inconclusive
O=C(Nc1nc2c(F)cc(F)cc2s1)C1CC(=O)N(Cc2ccco2)C1 (configuration not stated)	none
CCN(CC)S(=O)(=O)c1ccc(OC)c(NC(=O)c2cc(C)on2)c1	none

Screening data as filed in PubChem.
